Experimental data published in PubChem BioAssay (NCATS).
Values without a mark were called inactive. Inconclusive results are not listed. Entries that show only a call come without a potency. Active and inactive are the calls of the source. Unless noted, calls come from the whole dose curve; as a rule, active = well fitted curve in the direction sought with a large enough effect; inconclusive = small, poorly fitted or top-dose-only effect, or another doubt; inactive = no such curve, though single readings can be large; an effect the other way counts as inactive or inconclusive.

What was measured:
UISO = assay: qHTS assay to identify novel small-molecules to repurpose for Merkel cell carcinoma treatment (AID 1296009); conditions: MCC and control cell lines, CellTiter-Glo viability, 72 h; series mostly up to 46 µM; note: nearly all actives have a fitted effect of over 60% in size
How it was run: (§1)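 qHTS format: cells treated with library compounds in DMSO across 8 (NPC) or 11 (MIPE) concentrations. Readout after 72 hr at 37 degree celsius was CellTiter-Glo luminescence.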

WaGa = assay: as above; conditions: MCC and control cell lines, CellTiter-Glo viability, 72 h; series mostly up to 46 µM
How it was run: as §1

C33A = assay: Primary qHTS to identify gynecologic anti-cancer compounds using libraries of approved drugs and bioactive compounds (AID 1345084); conditions: Gynecologic cancer cell panel viability, ATPlite luminescence, 48 h; series mostly up to 57.5 µM; note: nearly all actives have a fitted effect of over 55% in size
How it was run: (§2)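 48 h compound exposure at 37 C, 5% CO2; five-point qHTS. ATPlite luminescence readout of cell ATP.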

CAOV3 = assay: as above; conditions: Gynecologic cancer cell panel viability, ATPlite luminescence, 48 h; series mostly up to 57.5 µM
How it was run: as §2

CASKI = assay: as above; conditions: Gynecologic cancer cell panel viability, ATPlite luminescence, 48 h; series mostly up to 57.5 µM
How it was run: as §2

Es-2 = assay: as above; conditions: Gynecologic cancer cell panel viability, ATPlite luminescence, 48 h; series mostly up to 57.5 µM
How it was run: as §2

HeLa = assay: as above; conditions: Gynecologic cancer cell panel viability, ATPlite luminescence, 48 h; series mostly up to 57.5 µM
How it was run: as §2

Hek293T = assay: as above; conditions: Gynecologic cancer cell panel viability, ATPlite luminescence, 48 h, control line for the selectivity index; series mostly up to 57.5 µM
How it was run: as §2

JEG-3 = assay: as above; conditions: Gynecologic cancer cell panel viability, ATPlite luminescence, 48 h; series mostly up to 57.5 µM
How it was run: as §2

OV90 = assay: as above; conditions: Gynecologic cancer cell panel viability, ATPlite luminescence, 48 h; series mostly up to 57.5 µM
How it was run: as §2

PA-1 = assay: as above; conditions: Gynecologic cancer cell panel viability, ATPlite luminescence, 48 h; series mostly up to 57.5 µM
How it was run: as §2

SKOV3 = assay: as above; conditions: Gynecologic cancer cell panel viability, ATPlite luminescence, 48 h; series mostly up to 57.5 µM
How it was run: as §2

Tov-21-G = assay: as above; conditions: Gynecologic cancer cell panel viability, ATPlite luminescence, 48 h; series mostly up to 57.5 µM
How it was run: as §2

Tov112D = assay: as above; conditions: Gynecologic cancer cell panel viability, ATPlite luminescence, 48 h; series mostly up to 57.5 µM
How it was run: as §2

[1] = Drug repurposing screens with cells derived from glioblastoma tumor samples (AID 1345199); conditions: GBM patient neurospheres viability, ATP luminescence, 48 h; note: nearly all actives have a fitted effect of over 40% in size; note: potency is the fitted concentration of half-maximal effect
How it was run: (§3)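 Four patient lines of CD133+ GBM neurospheres were screened at several concentrations; hits were retested in those lines plus three slower-growing GBM lines, using 48-hour treatment and ATP-based viability.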

astro = assay: as above; conditions: viability, ATP luminescence, 48 h; series mostly up to 45.9 µM
How it was run: as §3

[2] = target: Nuclear receptor subfamily 1 group I member 2 (Rattus norvegicus) (UniProt Q9R1A7); assay: qHTS assay for small molecule activators of the rat pregnane X receptor (rPXR) signaling pathway (AID 651751; call rule not given here); conditions: rPXR reporter cells, luciferase (One-Glo), 24 h
Chain of Nuclear receptor subfamily 1 group I member 2 (Rattus norvegicus) (Q9R1A7 whole entry, looked up): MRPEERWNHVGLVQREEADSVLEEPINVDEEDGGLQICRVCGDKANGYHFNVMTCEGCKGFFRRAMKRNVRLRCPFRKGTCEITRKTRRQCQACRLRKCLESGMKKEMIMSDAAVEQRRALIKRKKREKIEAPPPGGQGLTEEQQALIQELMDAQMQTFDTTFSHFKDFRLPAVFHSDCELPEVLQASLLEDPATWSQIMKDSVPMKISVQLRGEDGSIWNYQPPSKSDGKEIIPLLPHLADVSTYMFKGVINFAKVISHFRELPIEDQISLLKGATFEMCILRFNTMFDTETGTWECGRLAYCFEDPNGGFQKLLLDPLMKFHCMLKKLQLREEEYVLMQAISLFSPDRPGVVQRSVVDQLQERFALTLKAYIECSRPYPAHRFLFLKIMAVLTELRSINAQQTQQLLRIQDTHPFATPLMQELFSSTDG

[3] = qHTS assay for small molecule activators of the human pregnane X receptor (PXR) signaling pathway (AID 720659; call rule not given here)
[4] = qHTS assay to identify inhibitors of the type 1 interferon - major histocompatibility complex class I in skeletal muscle: Counter screen cell viability and HiBit confirmation (AID 1347412); conditions: iHSKM muscle cells + IFN-b, HiBiT or CellTiter-Glo, 24 h; Viability, at 45.9 µM (top of the series); note: nearly all actives have a fitted effect of over 60% in size
How it was run: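 HLA-B*08:01–HiBiT knock-in immortalized human myoblasts (C25cl48) stimulated with 4.0 ng/ml human IFN-beta and dosed with compound in a 12-point 1:3 titration (top final 46 uM). After 24 hrs at 37 C, HiBiT lytic luminescence or CellTiter Glo ATP read out.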

[5] = at 45.9 µM (top of the series), tumour line B
[6] = at 45.9 µM (top of the series), tumour line D
[7] = at 46.1 µM (top of the series), tumour line C
[8] = at 46 µM (top of the series), tumour line A
[9] = at 20 µM (top of the series), tumour line C
[10] = at 21.2 µM (top of the series), tumour line B
[11] = at 21.2 µM (top of the series), tumour line D
[12] = at 21.3 µM (top of the series), tumour line A

## Cc1cc(OI)c(C(C)C)cc1-c1cc(C(C)C)c(OI)cc1C
UISO
  outcome: inactive
WaGa
  outcome: inactive
C33A
  outcome: inactive
CAOV3
  outcome: inactive
CASKI
  outcome: inactive
Es-2
  outcome: inactive
HeLa
  outcome: inactive
Hek293T
  outcome: inactive
JEG-3
  outcome: inactive
OV90
  Potency: inactive
PA-1
  outcome: inactive
SKOV3
  outcome: inactive
Tov-21-G
  outcome: inactive
Tov112D
  outcome: inactive
[1]; [5]
  activity, negative = cell killing: -6.87%
[1]; [6]
  activity, negative = cell killing: -13.4%
[1]; [7]
  activity, negative = cell killing: 33.1%
astro
  outcome: inactive

## O=C(/C=C/c1ccc(O)c(O)c1)O[C@@H]1C[C@@](OC(=O)/C=C/c2ccc(O)c(O)c2)(C(=O)O)C[C@@H](O)[C@@H]1O
UISO
  outcome: inactive
WaGa
  outcome: inactive
C33A
  outcome: inactive
CAOV3
  outcome: inactive
CASKI
  outcome: inactive
Es-2
  outcome: inactive
HeLa
  outcome: inactive
Hek293T
  outcome: inactive
JEG-3
  outcome: inactive
OV90
  Potency: inactive
PA-1
  outcome: inactive
SKOV3
  outcome: inactive
Tov-21-G
  outcome: inactive
Tov112D
  outcome: inactive
[1]; [5]
  activity, negative = cell killing: 1.43%
[1]; [6]
  activity, negative = cell killing: -4.97%
[1]; [7]
  activity, negative = cell killing: -11.7%
[1]; tumour line A
  Potency: 28.2 µM (active)
astro
  outcome: inactive

## OCCN1C[C@H](O)[C@@H](O)[C@H](O)[C@H]1CO
UISO
  outcome: inactive
WaGa
  outcome: inactive
C33A
  outcome: inactive
CAOV3
  outcome: inactive
CASKI
  outcome: inactive
Es-2
  outcome: inactive
HeLa
  outcome: inactive
Hek293T
  outcome: inactive
JEG-3
  outcome: inactive
OV90
  Potency: inactive
PA-1
  outcome: inactive
SKOV3
  outcome: inactive
Tov-21-G
  outcome: inactive
Tov112D
  outcome: inactive
[1]; [5]
  activity, negative = cell killing: -4.15%
[1]; [6]
  activity, negative = cell killing: -2.64%
[1]; [8]
  activity, negative = cell killing: -17.7%
[1]; [7]
  activity, negative = cell killing: -28.1%
astro
  outcome: inactive

## O=C(/C=C/c1ccccc1)OCc1ccccc1
UISO
  outcome: inactive
WaGa
  outcome: inactive
C33A
  outcome: inactive
CAOV3
  outcome: inactive
CASKI
  outcome: inactive
Es-2
  outcome: inactive
HeLa
  outcome: inactive
Hek293T
  outcome: inactive
JEG-3
  outcome: inactive
OV90
  Potency: inactive
PA-1
  outcome: inactive
SKOV3
  outcome: inactive
Tov-21-G
  outcome: inactive
Tov112D
  outcome: inactive
[1]; [5]
  activity, negative = cell killing: -5.75%
[1]; [6]
  activity, negative = cell killing: -8.15%
[1]; [8]
  activity, negative = cell killing: -17.7%
[1]; [7]
  activity, negative = cell killing: -14.4%
astro
  outcome: inactive

## CC(C)=CCC/C(C)=C/CO
UISO
  outcome: inactive
WaGa
  outcome: inactive
C33A
  outcome: inactive
CAOV3
  outcome: inactive
CASKI
  outcome: inactive
Es-2
  outcome: inactive
HeLa
  outcome: inactive
Hek293T
  outcome: inactive
JEG-3
  outcome: inactive
OV90
  Potency: inactive
PA-1
  outcome: inactive
SKOV3
  outcome: inactive
Tov-21-G
  outcome: inactive
Tov112D
  outcome: inactive
[1]; [5]
  activity, negative = cell killing: -6.27%
[1]; [6]
  activity, negative = cell killing: 1.11%
[1]; [8]
  activity, negative = cell killing: -25.2%
[1]; [7]
  activity, negative = cell killing: 8.23%
astro
  outcome: inactive
[2]
  max response: 1.1%

## COC(=O)N/N=C/c1c[n+]([O-])c2ccccc2[n+]1[O-]
UISO
  outcome: inactive
WaGa
  outcome: inactive
C33A
  outcome: inactive
CAOV3
  outcome: inactive
CASKI
  outcome: inactive
Es-2
  outcome: inactive
HeLa
  outcome: inactive
Hek293T
  outcome: inactive
JEG-3
  outcome: inactive
OV90
  Potency: inactive
PA-1
  outcome: inactive
SKOV3
  outcome: inactive
Tov-21-G
  outcome: inactive
Tov112D
  outcome: inactive
[1]; [5]
  activity, negative = cell killing: 3.32%
[1]; [6]
  activity, negative = cell killing: -10.1%
[1]; [8]
  activity, negative = cell killing: -9.78%
[1]; [7]
  activity, negative = cell killing: 2.7%
astro
  outcome: inactive

## CCc1cccc(CC)c1NC(=O)CN(CC(=O)O)CC(=O)O
UISO
  outcome: inactive
WaGa
  outcome: inactive
C33A
  outcome: inactive
CAOV3
  outcome: inactive
CASKI
  outcome: inactive
Es-2
  outcome: inactive
HeLa
  outcome: inactive
Hek293T
  outcome: inactive
JEG-3
  outcome: inactive
OV90
  Potency: inactive
PA-1
  outcome: inactive
SKOV3
  outcome: inactive
Tov-21-G
  outcome: inactive
Tov112D
  outcome: inactive
[1]; [9]
  activity, negative = cell killing: -11.2%
[1]; [10]
  activity, negative = cell killing: -2.25%
[1]; [11]
  activity, negative = cell killing: -7.08%
[1]; [12]
  activity, negative = cell killing: -26%
astro
  outcome: inactive

## CN[C@@H]1[C@@H](O)[C@@H](O[C@@H]2[C@H](O)[C@H](O[C@H]3OC(CN)=CC[C@H]3N)[C@@H](N)C[C@H]2N)OCC1(C)O (stereo not given in full)
UISO
  outcome: inactive
WaGa
  outcome: inactive
C33A
  outcome: inactive
CAOV3
  outcome: inactive
CASKI
  outcome: inactive
Es-2
  outcome: inactive
HeLa
  outcome: inactive
Hek293T
  outcome: inactive
JEG-3
  outcome: inactive
OV90
  Potency: inactive
PA-1
  outcome: inactive
SKOV3
  outcome: inactive
Tov-21-G
  outcome: inactive
Tov112D
  outcome: inactive
[1]; [5]
  activity, negative = cell killing: -0.265%
[1]; [6]
  activity, negative = cell killing: 7.79%
[1]; [8]
  activity, negative = cell killing: -24.3%
[1]; [7]
  activity, negative = cell killing: -7.7%
astro
  outcome: inactive

## CC(=O)NS(=O)(=O)c1ccc(N)cc1
UISO
  outcome: inactive
WaGa
  outcome: inactive
C33A
  outcome: inactive
CAOV3
  outcome: inactive
CASKI
  outcome: inactive
Es-2
  outcome: inactive
HeLa
  outcome: inactive
Hek293T
  outcome: inactive
JEG-3
  outcome: inactive
OV90
  Potency: inactive
PA-1
  outcome: inactive
SKOV3
  outcome: inactive
Tov-21-G
  outcome: inactive
Tov112D
  outcome: inactive
[1]; [5]
  activity, negative = cell killing: -8.29%
[1]; [6]
  activity, negative = cell killing: -18.7%
[1]; [8]
  activity, negative = cell killing: -22.6%
[1]; [7]
  activity, negative = cell killing: -4.02%
[2]
  max response: -2.2%
[3]
  outcome: inactive

## CCCCOC(=O)c1ccc(N)cc1
UISO
  outcome: inactive
WaGa
  outcome: inactive
C33A
  outcome: inactive
CAOV3
  outcome: inactive
CASKI
  outcome: inactive
Es-2
  outcome: inactive
HeLa
  outcome: inactive
Hek293T
  outcome: inactive
JEG-3
  outcome: inactive
OV90
  Potency: inactive
PA-1
  outcome: inactive
SKOV3
  outcome: inactive
Tov-21-G
  outcome: inactive
Tov112D
  outcome: inactive
[1]; [6]
  activity, negative = cell killing: -24.9%
[1]; tumour line A
  Potency: 11.2 µM (active)
[1]; tumour line B
  Potency: 12.6 µM (active)
[1]; tumour line C
  Potency: 16.4 µM (active)
astro
  outcome: inactive
[4]
  outcome: inactive
[2]
  max response: 15.7%

## CO[C@@]1(NC(=O)C(C(=O)O)c2ccc(O)cc2)C(=O)N2C(C(=O)O)=C(CSc3nnnn3C)CO[C@@H]21 (stereo not given in full)
UISO
  outcome: inactive
WaGa
  outcome: inactive
C33A
  outcome: inactive
CAOV3
  outcome: inactive
CASKI
  outcome: inactive
Es-2
  outcome: inactive
HeLa
  outcome: inactive
Hek293T
  outcome: inactive
JEG-3
  outcome: inactive
OV90
  Potency: inactive
PA-1
  outcome: inactive
SKOV3
  outcome: inactive
Tov-21-G
  outcome: inactive
Tov112D
  outcome: inactive
[1]; [9]
  activity, negative = cell killing: -17.7%
[1]; [10]
  activity, negative = cell killing: -0.689%
[1]; [11]
  activity, negative = cell killing: -3.96%
[1]; [12]
  activity, negative = cell killing: -23.1%
astro
  outcome: inactive

## C[C@@H](N)C(=O)O
UISO
  outcome: inactive
WaGa
  outcome: inactive
C33A
  outcome: inactive
CAOV3
  outcome: inactive
CASKI
  outcome: inactive
Es-2
  outcome: inactive
HeLa
  outcome: inactive
Hek293T
  outcome: inactive
JEG-3
  outcome: inactive
OV90
  Potency: inactive
PA-1
  outcome: inactive
SKOV3
  outcome: inactive
Tov-21-G
  outcome: inactive
Tov112D
  outcome: inactive
[1]; [5]
  activity, negative = cell killing: -7.83%
[1]; [6]
  activity, negative = cell killing: -21.5%
[1]; [7]
  activity, negative = cell killing: 15%
astro
  outcome: inactive
